# Shown are actives, neighbours in structure and some others; about 10% of the full set was active somewhere.
# KB-3-1 tox: kills parental KB-3-1 adenocarcinoma cells; KB-3-1 viability, CellTiter-Glo ATP luminescence, 72 h; Potency, µM (series often up to 46.1 µM), usual class: cytotoxic; hit rate 1.4% among 400,000; AID 1347075; further: on the % scale 0 is the no-effect control and ±100 the full control effect; nearly all actives have a fitted effect of over 60% in size
#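 Here the drug-naive KB-3-1 line serves as comparator for MDR sub-line selectivity; cells received compound titrations, 72 h at 37 °C, then CellTiter-Glo readout.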
# RORg inh: inhibitors of mouse ROR gamma transcriptional activity; Drosophila S2 Gal4-RORgamma UAS-luciferase reporter, 20 h; Potency, µM (top dose mostly 53.6 µM), inactives show top-dose activity change, negative = inhibition, most hits filed as inhibitors; hit rate 5.4% among 310,000; AID 2551; further: on the % scale 0 is the no-effect control and ±100 the full control effect; nearly all actives have a fitted effect of over 60% in size
# Target sequence (P51450 whole entry, looked up, the tested form may be a part): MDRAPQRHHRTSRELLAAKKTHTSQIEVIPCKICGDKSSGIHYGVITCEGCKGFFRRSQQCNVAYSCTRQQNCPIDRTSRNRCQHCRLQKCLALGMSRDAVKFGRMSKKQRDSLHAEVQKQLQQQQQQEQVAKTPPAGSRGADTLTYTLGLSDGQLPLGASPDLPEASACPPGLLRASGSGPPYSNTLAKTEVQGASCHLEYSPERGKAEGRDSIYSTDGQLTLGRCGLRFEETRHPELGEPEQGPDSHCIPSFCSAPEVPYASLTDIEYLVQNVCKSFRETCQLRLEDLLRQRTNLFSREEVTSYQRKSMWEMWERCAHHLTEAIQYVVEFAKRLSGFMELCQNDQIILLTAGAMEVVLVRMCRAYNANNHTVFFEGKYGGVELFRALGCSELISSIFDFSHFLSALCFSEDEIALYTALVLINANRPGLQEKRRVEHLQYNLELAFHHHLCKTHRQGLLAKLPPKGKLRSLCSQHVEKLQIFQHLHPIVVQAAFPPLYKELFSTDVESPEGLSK
#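 Drosophila Schneider cells stably carrying a metallothionein-driven Gal4 DBD–ROR gamma fusion and a UAS-Photinus luciferase reporter were exposed to compound for 1 hr, then induced with copper sulfate (700 uM final) for 20 hr at ambient temperature before luminescence reading.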
# MCF10A rereplic: inducers of DNA re-replication in MCF 10A breast cells | hit rate 2.9% among 350,000 | Potency, µM (top dose mostly 46.1 µM), without a hit: at the top dose activity, positive = re-replication, most hits filed as activators | MCF 10A DNA re-replication, Hoechst nuclear intensity, 48 h; further: % of control where 0% means no effect; nearly all actives have a fitted effect of over 50% in size
# KB-V1 MDR tox: kills drug-selected multidrug resistant KB-V1 cells; KB-V1 MDR cells viability, CellTiter-Glo, 72 h; Potency, µM (top dose mostly 46.1 µM), most hits filed as cytotoxic; hit rate 3.4% among 400,000; AID 1347076; further: on the % scale 0 is the no-effect control and ±100 the full control effect; nearly all actives have a fitted effect of over 60% in size
#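 KB-V1 MDR subline cells in DMEM (phenol-red free, 10% FBS) exposed to compounds in qHTS concentration series for 72 h at 37 degrees C. Viability read by CellTiter-Glo luminescence; concentration-effect curves fitted after normalization and correction.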
# VP16 counter: inhibits Gal4-VP16 luciferase reporter, ROR gamma counter-screen; Potency, µM (doses to about 53.6 µM), for inactives: top-dose activity, negative = inhibition, most hits filed as inhibitors; hit rate 3.5% among 310,000; Drosophila S2 Gal4-VP16 UAS-luciferase, luminescence, 20 h;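 further: Gal4-VP16 expression switched on by copper sulfate through the metallothionein promoter; on the % scale 0 is the no-effect control and ±100 the full control effect; nearly all actives have a fitted effect of over 50% in size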
# SW480 rereplic: DNA re-replication induction in SW480 cells. SW480 DNA re-replication, Hoechst DNA content imaging, 48 h. Potency, µM (top dose mostly 46.1 µM), inactives show top-dose re-replication activation, usual class: activators. hit rate 1.8% among 340,000. AID 624297; further: % of control where 0% means no effect; nearly all actives have a fitted effect of over 55% in size
#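 Per well, 250 cells were exposed to pinned compound for 48 hr. Nuclear DNA was visualised with Hoechst (40 min, 37 C) and total object intensity recorded by fluorescence scanning.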
# * hit, by the source's call; i = inactive; ? = inconclusive; . = no result shown; ! = not active in a repeat; [ ] = another dose, or the depositor's remark. The call rests on the fitted dose curve; in most records, active means well fitted curve in the direction sought with a large enough effect; inconclusive means small, poorly fitted or top-dose-only effect, or another doubt; inactive means no such curve, though single readings can be large; an effect the other way counts as inactive or inconclusive. Potency means the concentration at half of the fitted maximal effect.
SMILES,KB-3-1 tox,RORg inh,MCF10A rereplic,KB-V1 MDR tox,VP16 counter,SW480 rereplic
Cn1c(=O)c2c(ncn2CC(=O)Nc2nc(-c3ccccc3Cl)cs2)n(C)c1=O,?,28%,14%,21µM*,-19%,5%
CCc1cccc2c(C(=O)CN3C(=O)N(C)C4(CCCCC4)C3=O)c[nH]c12,?,.,5.2µM*,i,.,-1%
O=C(c1cnn2c(-c3ccccc3)cc(-c3ccccc3)nc12)N1CCN(Cc2ccccc2)CC1,?,.,?,i,.,18µM*
COc1cc2c(c(OC)c1OC)-c1c(cc3c(c1OC)OCO3)C1OC2[C@@H](C)[C@H]1C (some centres undefined),i,7%,?,i,3%,-4%
COc1cccc2c1C(=O)c1c(O)c3c(c(O)c1C2=O)C[C@](O)(C(=O)CO)C[C@@H]3O[C@H]1C[C@H](N)[C@@H](O)[C@H](C)O1,.,-4%[10 µM],-4%,.,0%,-8%
O=S(=O)(C/C(=C/CO)S(=O)(=O)c1ccccc1)c1ccccc1,?,4µM*,0.82µM*,?,4.5µM*,1.2µM*
Cc1cn([C@H]2C[C@H](O)[C@@H](CNC(=O)[C@H](N)Cc3cn(COCc4ccccc4)cn3)O2)c(=O)[nH]c1=O,i,.,.,i,.,.
Cc1cc(N)ncc1[N+](=O)[O-],i,.,0%,i,.,-6%
CC12CCC=CC1C(c1ccoc1)N(Cc1ccccc1)C2=O (centres undefined),.,16%,.,.,16%,.
O=C(Nc1cnccn1)Nc1ccccc1Cl,?,21%,-2%,9.2µM*,4%,10%
Cc1cn(C(=O)c2ccccc2)c(=S)n1-c1ccc(Br)cc1,i,32%,?,15µM*,-4%,19%
Cc1cc(C)cc(-n2c(C)c3c(C)nnc(C)c3c2C)c1,?,-37%,10%,?,-4%,23µM*
Cc1ccnc(SCC(=O)c2ccc(Br)cc2)c1C#N,?,?,?,i,0%,?
O=C(Nc1cccc(C(F)(F)F)c1)c1csc([C@H]2C[C@H](O)[C@@H](CO)O2)n1,i,.,.,i,.,.
S=C(N/N=C/c1ccc(Cl)c(Cl)c1)Nc1ccccc1Cl,21µM*,0.32µM*,12%,i,0.79µM*,?
C[C@@H]1CCC2C(C)(C)C3CC21CC[C@@]3(C)O (some centres undefined),.,12%,.,.,-9%,.
CN(C)S(=O)(=O)c1ccc(NC(=O)c2cc(F)c(F)cc2Cl)cc1,i,?,-7%,23µM*,0%,-6%
CCCC(=O)N1N=C(c2ccccc2)CC1c1cn(C)c2ccccc12 (centres undefined),i,-2%,23µM*,?,-4%,?
COC(=O)c1ccccc1NC(=O)c1nc(-c2ccc(Cl)cc2)n2c1CCCCC2,i,.,.,?,.,.
CN1CCN(S(=O)(=O)c2ccc(Nc3ccc(F)cc3)c([N+](=O)[O-])c2)CC1,i,.,?,?,.,29µM*
Cc1cc(N2CCN(C)CC2)nc2ccc(NC(=S)N3CCN(c4ccccn4)CC3)cc12,i,7%,24%,i,-12%,?
CCn1c(=NC(=O)C2COc3ccccc3O2)sc2c(OC)ccc(OC)c21 (centres undefined),i,1%,16%,9.2µM*,-7%,-24%
CC1Cc2ccccc2N1C(=S)Nc1cccc(S(=O)(=O)N(C)C)c1 (centres undefined),i,?,?,i,3%,?
COc1ccc(OC)c(-n2c(-c3ccc(C)cc3)n[nH]c2=S)c1,i,4µM*,0%,i,?,-1%
CC1CN(c2ccc(C(F)(F)F)cc2[N+](=O)[O-])CCN1S(C)(=O)=O (centres undefined),i,?,-3%,i,0%,2%
Cc1ccc(S(=O)(=O)N(CC(=O)NCc2ccco2)Cc2ccccc2F)cc1,i,-6%,-1%,8.2µM*,-1%,-26%
O=c1[nH]c(Cc2ccccc2)nc2scc(-c3ccccc3)c12,i,?,?,i,9%,-2%
CCOc1ccc(NC(=O)CCS(=O)(=O)c2cccc3nonc23)cc1,i,.,.,i,.,.

# Bioassay records deposited in PubChem by National Center for Advancing Translational Sciences (NCATS).
